High-throughput results: PubChem BioAssay, National Center for Advancing Translational Sciences (NCATS)
Compounds with a hit are over-represented: about 6% of the library has one in this group of screens.
D1 agonist: activates the human D1 dopamine receptor; P21728; HEK293 T-REx D1 cells, calcium flux, agonist mode; activation, % at 2 µM; 1% of 360,000 active; AID 504660; in the data active = activation above about 30%
Target sequence (P21728 whole entry, looked up): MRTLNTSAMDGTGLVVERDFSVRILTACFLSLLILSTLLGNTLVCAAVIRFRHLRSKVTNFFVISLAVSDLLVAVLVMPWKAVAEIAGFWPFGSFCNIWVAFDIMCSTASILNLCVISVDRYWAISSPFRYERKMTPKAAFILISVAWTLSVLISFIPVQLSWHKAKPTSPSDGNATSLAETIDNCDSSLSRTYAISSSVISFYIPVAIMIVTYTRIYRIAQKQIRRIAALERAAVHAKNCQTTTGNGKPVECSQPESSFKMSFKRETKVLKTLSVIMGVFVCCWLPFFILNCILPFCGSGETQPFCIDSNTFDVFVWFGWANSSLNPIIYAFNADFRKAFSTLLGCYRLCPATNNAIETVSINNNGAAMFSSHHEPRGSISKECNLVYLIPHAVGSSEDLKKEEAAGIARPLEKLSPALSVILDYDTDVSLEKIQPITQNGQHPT
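Inducible HEK293 T-REx D1 cells, force-coupled to calcium signalling, were plated at 4000 cells/well with tetracycline and held overnight at 30 C. After no-wash calcium dye loading, compound-evoked calcium rise over 180 s flagged agonists.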
D1 antagonist: human D1 dopamine receptor antagonism; HEK293 TREx D1 cells, calcium flux, dopamine EC80; active compounds read low; activity change, negative = inhibition, % at 10 µM; 3.2% of 360,000 active; AID 504652; in the data active = activity change below about -30%
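Cells carrying a force-coupled, tetracycline-inducible human D1 receptor report calcium flux. Each well gets a 10 s baseline, compound with 180 s monitoring, then an EC80 dopamine stimulus with a second 180 s kinetic read.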
D1 PAM: enhances dopamine response at the human D1 receptor; P21728; HEK293 TREx D1 cells, calcium flux, dopamine EC20 potentiation; potentiation, % at 10 µM; 0.036% of 360,000 active; AID 504651; in the data active = potentiation above about 30%
D3 ag: activates the human D3 dopamine receptor; D3R DiscoveRx beta-arrestin cells, luminescence, 90 min; max activation, %; 0.58% of 410,000 active; AID 652048; in the data active = max activation above about 30%
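Cells at 1500/well, incubated overnight, then treated with pinned compounds (dopamine as control) for 90 min at 37 degrees C. DiscoveRx reagent added for 30 - 60 minutes at room temperature; luminescence read.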
DRD3 antagonist: D3 dopamine receptor (human) antagonism; P35462; AID 652054; max response, negative = inhibition, %; 2.5% of 360,000 active; D3R cells, DiscoveRx beta-arrestin luminescence, antagonist mode; active compounds read low; in the data active = max response below about -50%; inconclusive = no clear call, values can overlap the other calls
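Cells expressing the human receptor were seeded at 1500 cells/well, incubated overnight at 37 degrees C in 5% CO2, then exposed to library compounds with dopamine controls for 90 minutes at 37 degrees C before luminescent detection.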
Of the large screens only hits and unclear results are named; the others gave an inactive call.

COc1cc(OC)cc(-c2c(-c3cccs3)c3cc(-c4ccc5[nH]ccc5c4)ccc3n2C)c1	D3 ag 38.6 (no result: D1 antagonist)
O=C(COc1ccccc1)NC(=S)Nc1cccc2cc(O)ccc12	D1 agonist 35
Cc1cc(C)c(S(=O)(=O)Nc2nnc(C)s2)c(C)c1	D1 antagonist -34
CCOC(=O)C1(C)/C(=N/Nc2ccccc2)C(=O)C(=O)N1c1ccccc1 (configuration not stated)	DRD3 antagonist -58
COc1cc(NC(=O)C2CCN(c3nc4ccccc4nc3C(F)(F)F)CC2)cc(OC)c1	none (no result: DRD3 antagonist)
N#C/C(=C\c1ccc(-c2ccc(F)cc2F)o1)c1nc2ccccc2[nH]1	D1 agonist 151 (no result: DRD3 antagonist)
COc1cc2ccnc(Cc3cccc(OC)c3OC)c2cc1OC	D1 antagonist -44.4
C(=C\c1ccccc1)/CN1CCN(C(c2cc3ccccc3o2)c2nnnn2C2CCCC2)CC1 (configuration not stated)	DRD3 antagonist -98 (no result: D1 agonist, D1 antagonist, D1 PAM)
CC(C)Cn1c(N)c(C(=O)COC(=O)/C=C/c2cccs2)c(=O)n(C)c1=O	D3 ag 33
Cc1ccc(NC(=O)C(Cc2ccccc2)n2cccc2)c(C)c1 (configuration not stated)	none (no result: DRD3 antagonist)
Cn1nc(C(=O)NCc2ccccc2Cl)c2c1-c1ccccc1SC2	D1 antagonist -33 (no result: DRD3 antagonist)
Cc1c(Cl)cccc1-n1ncc(C(=O)Nc2ccc3c(c2)OCCO3)c1C1CCN(C(=O)OC(C)(C)C)CC1	none (no result: DRD3 antagonist)
Cc1ccc(C(=O)NC(=S)N2CCN(c3ccccc3F)CC2)cc1	D1 antagonist -42
CCOC(=O)c1c[nH]c(=S)n(-c2ccccc2)c1=O	D3 ag 30.2
O=C(Cn1nc(-c2ccc(Cl)cc2)ccc1=O)NCc1ccc2c(c1)OCO2	none
CC(C)=CCC/C(C)=C/CC/C(C)=C/CCC(=O)OC/C=C(\C)CCC=C(C)C	none (no result: D1 agonist, D1 antagonist, D1 PAM, DRD3 antagonist)
CCCCNCC1CCCO1 (configuration not stated)	D1 antagonist -91
O=C(OCc1nnc(-c2ccccc2)o1)c1ccc(CO)cc1	DRD3 antagonist -51
COc1ccc(CCNc2oc(COc3ccccc3F)nc2C#N)cc1	D1 antagonist -67
O=C(NCc1nnc(-c2cc3ccccc3[nH]2)o1)c1ccccc1	none (no result: D3 ag, DRD3 antagonist)
O=C(CCn1ccc2cc(S(=O)(=O)N3CCCC3)ccc21)NCc1cccc(Br)c1	none (no result: DRD3 antagonist)
Cc1nn2c(-c3cccnc3)ccnc2c1-c1ccccc1	D1 antagonist -44
COc1ccc(CCNc2ccc(S(=O)(=O)N3CCN(C)CC3)cc2[N+](=O)[O-])cc1	D1 antagonist -32
CCCN(CCC)CC(O)COc1ccc2c(c1)OCO2 (configuration not stated)	D1 antagonist -45
COc1ccc(CNC(=O)c2cc3c(=O)n4cccc(C)c4nc3s2)cc1	none (no result: DRD3 antagonist)
COc1ccc(CC(=O)NC2CC(=O)N(c3cccc(F)c3)C2)cc1 (configuration not stated)	none (no result: D1 antagonist, DRD3 antagonist)
S=C(Nc1ccc2c(c1)OCO2)NC1CCN(Cc2ccccc2)CC1	D1 antagonist -38, DRD3 antagonist -65
CC(C(O)c1ccccc1)N(C)CCOC(c1ccccc1)c1ccccc1 (configuration not stated)	none (no result: D1 agonist, D1 antagonist, D1 PAM, DRD3 antagonist)
Cc1ccc(SC[C@H](Cc2ccccc2)N2CCN(CCc3ccccc3)CCC2=O)cc1	DRD3 antagonist -58
CN1CCc2c(sc3c2C(=O)NC(c2ccc(OC(=O)c4ccccc4)cc2)N3)C1 (configuration not stated)	D1 agonist 114 (no result: DRD3 antagonist)
C=CCn1c(SCC(=O)N2CCN(C(=O)c3ccco3)CC2)nc2sc(CC)cc2c1=O	D1 antagonist -32.0
C[C@H](NC(=O)c1nc[nH]c1C(=O)N1CCN(C(=O)OC(C)(C)C)CC1)C(=O)OC(C)(C)C	none
Cc1nc(N2CCOCC2)c2c(C(=O)N3CCN(c4cc(Cl)ccc4C)CC3)c(C)oc2n1	none (no result: DRD3 antagonist)
CCOc1ccc(CCNC(=O)c2cc3c(=O)n(C)c4ccccc4c3n2C)cc1OCC	none (no result: DRD3 antagonist)
N[C@H](CSCc1ccccc1)C(=O)Nc1ccc([N+](=O)[O-])cc1	D1 antagonist -33.4
COc1ccc(-n2cc(C(=O)NCCc3cc(OC)ccc3OC)c3ccccc3c2=O)cc1	none (no result: DRD3 antagonist)
COc1ccc(Cn2ccc3nc(C)c(C(=O)NCc4ccc(SC)cc4)cc3c2=O)cc1	none (no result: DRD3 antagonist)
CC(C)Cn1cc(C(=O)NCCCN2CCCC2=O)c2c3ccccc3n(C)c2c1=O	D1 antagonist -30
COC(=O)c1cccc(NC(=S)NCc2ccc(Cl)cc2)c1	D1 agonist 35.5
CNc1oc(Cc2cccc3ccccc23)nc1C#N	none
O=C(CSc1nc(NS(=O)(=O)c2ccccc2)cc(=O)[nH]1)Nc1ccc(Cl)cc1	none
